SMILES strings stand for the structures. Compounds without any hit were thinned out: in the full panel of roughly 83,000, 20% have a hit.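 48-hour exposure, single concentration, 96-well plates; percent growth endpoint where 0 means no net growth. Active: below 10.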 The source made the active and inactive calls.

For this assay, the system named is SK-MEL-2 melanoma. In words: NCI-60 one-dose screen, 48 h (100 = growth as untreated, 0 = no growth, -100 = all killed). The following applies: 10 µM unless noted.
For `COC(=O)c1ccc2c(c1)nc(-c1ccc(O)c(OC)c1)n2-c1cc(C(C)(C)C)[nH]n1`, the growth was 92.3% (inactive). With `Cc1nc(N)[nH]c(=O)c1C`, the growth was -10.2% (active). On to `O=C1/C(=C/c2ccc([N+](=O)[O-])o2)Oc2ccc(Cl)cc21`, for which the growth was -45.6% (active). In the case of `O=[N+]([O-])c1ccc2c(c1)S(=O)c1cc([N+](=O)[O-])ccc1N2` it was 105% (inactive); in that of `Clc1ccc2nc(Cl)c3ccccc3c2c1`, 99% (inactive); in that of `CC(=O)Oc1ccc(C23c4ccccc4C2(OC(C)=O)c2cc(OC(C)=O)ccc23)cc1` (stereo not drawn), 97.9% (inactive). As for `Nc1ccc2c(c1)/C(=N/O)c1cc([N+](=O)[O-])ccc1-2`, the growth is 96.9% (inactive). On to `CN1CCCC1c1cccnc1` (stereo not drawn), for which the growth is -0.647% (active). `COc1ccc(-c2cnnn2-c2cc(OC)c3c(c2)OCO3)cc1`: the growth is 22.4% (inactive).

With `Cc1nn(-c2ccc(Br)cc2)c2nc3c(nc12)C(=O)C(=O)c1ccccc1-3`, the growth was 102% (inactive). For the molecule `Cn1cc(-c2csc(-c3cn(C)c4ncccc34)n2)c2cc(Br)cnc21`, the growth was 111% (inactive). With `OC(Cc1cccnc1)c1ccccc1` (stereo not drawn) the figure was 102% (inactive); with `C/C(=N/N=C(N)N)c1ccc(Cl)cc1`, -5.11% (active); with `Cc1nn(-c2ccccc2)c2nc3c(nc12)C(=O)CCC3`, 90% (inactive). As for `C[n+]1ccc(C#N)c2ccccc21`, the growth is 77.5% (inactive). Consider `CCCCCCCC/C=C/CCCCCCCC1=NC(C)(C)CN1CC(C)O` (stereo not drawn), for which the growth is 33% (inactive). In the case of `O=C1Nc2ccccc2C12Nc1cc(Cl)ccc1S2` (stereo not drawn) it was 130% (inactive); in that of `CCC(CC)NCCCCCNc1cc(OC)cc2cccnc12`, 79.8% (inactive).

For the origin of these results see PubChem BioAssay (NCI).
